# In PMC11006913:
# Residue numbers refer to the chain shown, from its start.
# How the values were obtained:
# Assay in all cases: PBM; 200 nM protein, PBS
# Conditions in all cases: dsDNA, one strand shown
# VENTX [1] = molecular target: T1, VENTX (Homo sapiens, UniProt O95231 78-163, R121Q)
# T1 sequence: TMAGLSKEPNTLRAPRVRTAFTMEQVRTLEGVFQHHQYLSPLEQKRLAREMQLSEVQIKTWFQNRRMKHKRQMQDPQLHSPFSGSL
# HOXC9 [2] = molecular target: HOXC9 (Homo sapiens, UniProt P31274 178-260)
# HOXC9 [3] = molecular target: HOXC9 (Homo sapiens, UniProt P31274 178-260, R193K)
# Sequence of HOXC9 (Homo sapiens, UniProt P31274 178-260, R193K) (P31274 178-260 R193K): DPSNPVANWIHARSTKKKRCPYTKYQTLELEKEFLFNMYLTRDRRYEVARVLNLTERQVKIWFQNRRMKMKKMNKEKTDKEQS
# HOXC9 [4] = molecular target: HOXC9 (Homo sapiens, UniProt P31274 178-260, R222W)
# Sequence of HOXC9 (Homo sapiens, UniProt P31274 178-260, R222W) (P31274 178-260 R222W): as the sequence (P31274 178-260 R193K) above, with K16R, R45W counted along it
# HOXB9 [5] = molecular target: HOXB9 (Homo sapiens, UniProt P17482 171-250, T197M)
# Sequence of HOXB9 (Homo sapiens, UniProt P17482 171-250, T197M) (P17482 171-250 T197M): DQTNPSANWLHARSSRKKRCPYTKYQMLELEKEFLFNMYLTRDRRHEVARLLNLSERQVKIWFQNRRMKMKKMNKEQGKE
# HOXC9 [6] = molecular target: HOXC9 (Homo sapiens, UniProt P31274 178-260, K195R)
# Sequence of HOXC9 (Homo sapiens, UniProt P31274 178-260, K195R) (P31274 178-260 K195R): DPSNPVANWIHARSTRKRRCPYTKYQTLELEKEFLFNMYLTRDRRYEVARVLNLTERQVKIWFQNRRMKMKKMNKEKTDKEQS
# HOXA7 [7] = molecular target: HOXA7 (Homo sapiens, UniProt P31268 116-202)
# Sequence of HOXA7 (Homo sapiens, UniProt P31268 116-202) (P31268 116-202): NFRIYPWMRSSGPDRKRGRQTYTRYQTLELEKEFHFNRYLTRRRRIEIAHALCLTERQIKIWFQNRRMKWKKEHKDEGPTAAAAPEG
# HOXC10 [8] = molecular target: HOXC10 (Homo sapiens, UniProt Q9NYD6 254-340)
# Sequence of HOXC10 (Homo sapiens, UniProt Q9NYD6 254-340) (Q9NYD6 254-340): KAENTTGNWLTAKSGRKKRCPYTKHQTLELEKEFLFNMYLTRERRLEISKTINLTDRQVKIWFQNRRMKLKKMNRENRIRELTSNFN
# HOXB6 [9] = molecular target: HOXB6 (Homo sapiens, UniProt P17509 132-218, K202E)
# Sequence of HOXB6 (Homo sapiens, UniProt P17509 132-218, K202E) (P17509 132-218 K202E): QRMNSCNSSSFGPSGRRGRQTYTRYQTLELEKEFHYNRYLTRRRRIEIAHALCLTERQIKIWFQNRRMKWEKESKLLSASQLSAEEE
# HOXB9 [10] = molecular target: HOXB9 (Homo sapiens, UniProt P17482 171-250)
# Sequence of HOXB9 (Homo sapiens, UniProt P17482 171-250) (P17482 171-250): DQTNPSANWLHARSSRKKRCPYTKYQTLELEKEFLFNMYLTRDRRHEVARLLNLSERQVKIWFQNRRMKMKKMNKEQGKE
# HOXD13 [11] = molecular target: HOXD13 (Homo sapiens, UniProt P35453 263-343, T313R)
# Sequence of HOXD13 (Homo sapiens, UniProt P35453 263-343, T313R) (P35453 263-343 T313R): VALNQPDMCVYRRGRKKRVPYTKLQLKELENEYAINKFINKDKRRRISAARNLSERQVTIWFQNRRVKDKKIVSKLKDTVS
# HOXD13 [12] = molecular target: HOXD13 (Homo sapiens, UniProt P35453 263-343)
# Sequence of HOXD13 (Homo sapiens, UniProt P35453 263-343) (P35453 263-343): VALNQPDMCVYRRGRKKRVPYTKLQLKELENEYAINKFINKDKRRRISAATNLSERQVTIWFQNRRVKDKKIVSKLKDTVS
# HOXC10 [13] = molecular target: HOXC10 (Homo sapiens, UniProt Q9NYD6 254-340, K271E)
# Sequence of HOXC10 (Homo sapiens, UniProt Q9NYD6 254-340, K271E) (Q9NYD6 254-340 K271E): as the sequence (Q9NYD6 254-340) above, with K18E counted along it
# HOXD13 [14] = molecular target: HOXD13 (Homo sapiens, UniProt P35453 263-343, T313A)
# Sequence of HOXD13 (Homo sapiens, UniProt P35453 263-343, T313A) (P35453 263-343 T313A): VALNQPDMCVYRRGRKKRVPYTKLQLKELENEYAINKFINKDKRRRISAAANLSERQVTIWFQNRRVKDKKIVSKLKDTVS
# HOXB9 [15] = molecular target: HOXB9 (Homo sapiens, UniProt P17482 171-250, R186Q)
# Sequence of HOXB9 (Homo sapiens, UniProt P17482 171-250, R186Q) (P17482 171-250 R186Q): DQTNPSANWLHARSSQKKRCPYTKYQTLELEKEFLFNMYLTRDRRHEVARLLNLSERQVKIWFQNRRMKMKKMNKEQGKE
# HOXA7 [16] = molecular target: HOXA7 (Homo sapiens, UniProt P31268 116-202, W177C)
# Sequence of HOXA7 (Homo sapiens, UniProt P31268 116-202, W177C) (P31268 116-202 W177C): as the sequence (P31268 116-202) above, with W62C counted along it
# HOXB6 [17] = molecular target: HOXB6 (Homo sapiens, UniProt P17509 132-218)
# Sequence of HOXB6 (Homo sapiens, UniProt P17509 132-218) (P17509 132-218): as the sequence (P17509 132-218 K202E) above, with E71K counted along it
# HOXA4 [18] = molecular target: HOXA4 (Homo sapiens, UniProt Q00056 201-287, W262R)
# Sequence of HOXA4 (Homo sapiens, UniProt Q00056 201-287, W262R) (Q00056 201-287 W262R): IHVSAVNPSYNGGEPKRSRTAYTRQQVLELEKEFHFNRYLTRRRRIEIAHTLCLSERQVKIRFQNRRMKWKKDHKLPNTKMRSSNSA
# HOXA4 [19] = molecular target: HOXA4 (Homo sapiens, UniProt Q00056 201-287, R217L)
# Sequence of HOXA4 (Homo sapiens, UniProt Q00056 201-287, R217L) (Q00056 201-287 R217L): as the sequence (Q00056 201-287 W262R) above, with R17L, R62W counted along it
# HOXA4 [20] = molecular target: HOXA4 (Homo sapiens, UniProt Q00056 201-287)
# Sequence of HOXA4 (Homo sapiens, UniProt Q00056 201-287) (Q00056 201-287): as the sequence (Q00056 201-287 W262R) above, with R62W counted along it
# HOXA4 [21] = molecular target: HOXA4 (Homo sapiens, UniProt Q00056 201-287, W262F)
# Sequence of HOXA4 (Homo sapiens, UniProt Q00056 201-287, W262F) (Q00056 201-287 W262F): as the sequence (Q00056 201-287 W262R) above, with R62F counted along it
# VENTX [22] = molecular target: T2, VENTX (Homo sapiens, UniProt O95231 78-163)
# T2 sequence: T1 sequence with Q44R
# VENTX [23] = molecular target: T3, VENTX (Homo sapiens, UniProt O95231 78-163, Y115F)
# T3 sequence: T1 sequence with Y38F, Q44R
# VAX1 [24] = molecular target: VAX1 (Homo sapiens, UniProt Q5SQQ9 86-172)
# Sequence of VAX1 (Homo sapiens, UniProt Q5SQQ9 86-172) (Q5SQQ9 86-172): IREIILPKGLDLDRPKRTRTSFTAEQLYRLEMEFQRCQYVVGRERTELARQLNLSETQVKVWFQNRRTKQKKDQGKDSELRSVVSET
# VAX1 [25] = molecular target: VAX1 (Homo sapiens, UniProt Q5SQQ9 86-172, T142I)
# Sequence of VAX1 (Homo sapiens, UniProt Q5SQQ9 86-172, T142I) (Q5SQQ9 86-172 T142I): as the sequence (Q5SQQ9 86-172) above, with T57I counted along it
# VAX1 [26] = molecular target: VAX1 (Homo sapiens, UniProt Q5SQQ9 86-172, K157R)
# Sequence of VAX1 (Homo sapiens, UniProt Q5SQQ9 86-172, K157R) (Q5SQQ9 86-172 K157R): as the sequence (Q5SQQ9 86-172) above, with K72R counted along it
# NKX2-6 = molecular target: T4, NKX2-6 (Homo sapiens, UniProt A6NCS4 118-204)
# T4 sequence: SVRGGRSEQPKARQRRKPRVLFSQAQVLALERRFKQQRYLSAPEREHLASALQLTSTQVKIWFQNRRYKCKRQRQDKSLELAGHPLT
# Sequence of HOXC9 (Homo sapiens, UniProt P31274 178-260) (P31274 178-260): as the sequence (P31274 178-260 R193K) above, with K16R counted along it
sequence,measurement,setting,value
CTAACGAG,binding signal,VENTX [1],"10.2 upbm affinity estimate (log intensity, higher = more binding, comparable within an allelic series)"
same,binding signal,HOXC9 [2],"10.9 upbm affinity estimate (log intensity, higher = more binding, comparable within an allelic series)"
same,binding signal,HOXC9 [3],"10.8 upbm affinity estimate (log intensity, higher = more binding, comparable within an allelic series)"
same,binding signal,HOXC9 [4],"10.1 upbm affinity estimate (log intensity, higher = more binding, comparable within an allelic series)"
GTAATAAA,binding signal,HOXB9 [5],"10.1 upbm affinity estimate (log intensity, higher = more binding, comparable within an allelic series)"
same,binding signal,HOXC9 [6],"13.2 upbm affinity estimate (log intensity, higher = more binding, comparable within an allelic series)"
same,binding signal,HOXA7 [7],"11.4 upbm affinity estimate (log intensity, higher = more binding, comparable within an allelic series)"
same,binding signal,HOXC10 [8],"13 upbm affinity estimate (log intensity, higher = more binding, comparable within an allelic series)"
same,binding signal,HOXB6 [9],"9.9 upbm affinity estimate (log intensity, higher = more binding, comparable within an allelic series)"
same,binding signal,HOXB9 [10],"12.6 upbm affinity estimate (log intensity, higher = more binding, comparable within an allelic series)"
same,binding signal,HOXC9 [2],"13.3 upbm affinity estimate (log intensity, higher = more binding, comparable within an allelic series)"
same,binding signal,HOXD13 [11],"11 upbm affinity estimate (log intensity, higher = more binding, comparable within an allelic series)"
same,binding signal,HOXC9 [3],"13.2 upbm affinity estimate (log intensity, higher = more binding, comparable within an allelic series)"
same,binding signal,HOXD13 [12],"12.1 upbm affinity estimate (log intensity, higher = more binding, comparable within an allelic series)"
same,binding signal,HOXC10 [13],"12.6 upbm affinity estimate (log intensity, higher = more binding, comparable within an allelic series)"
same,binding signal,HOXD13 [14],"11.9 upbm affinity estimate (log intensity, higher = more binding, comparable within an allelic series)"
same,binding signal,HOXB9 [15],"12.3 upbm affinity estimate (log intensity, higher = more binding, comparable within an allelic series)"
same,binding signal,HOXC9 [4],"11.4 upbm affinity estimate (log intensity, higher = more binding, comparable within an allelic series)"
same,binding signal,HOXA7 [16],"8.79 upbm affinity estimate (log intensity, higher = more binding, comparable within an allelic series)"
same,binding signal,HOXB6 [17],"11.8 upbm affinity estimate (log intensity, higher = more binding, comparable within an allelic series)"
GGGATCCC,binding signal,HOXB9 [5],"8.56 upbm affinity estimate (log intensity, higher = more binding, comparable within an allelic series)"
same,binding signal,HOXA4 [18],"9.85 upbm affinity estimate (log intensity, higher = more binding, comparable within an allelic series)"
same,binding signal,HOXC9 [6],"9.54 upbm affinity estimate (log intensity, higher = more binding, comparable within an allelic series)"
same,binding signal,HOXB6 [9],"9.02 upbm affinity estimate (log intensity, higher = more binding, comparable within an allelic series)"
same,binding signal,HOXA4 [19],"9.68 upbm affinity estimate (log intensity, higher = more binding, comparable within an allelic series)"
same,binding signal,HOXB9 [10],"8.21 upbm affinity estimate (log intensity, higher = more binding, comparable within an allelic series)"
same,binding signal,HOXC9 [2],"9.51 upbm affinity estimate (log intensity, higher = more binding, comparable within an allelic series)"
same,binding signal,HOXC9 [3],"9.56 upbm affinity estimate (log intensity, higher = more binding, comparable within an allelic series)"
same,binding signal,HOXA4 [20],"9.71 upbm affinity estimate (log intensity, higher = more binding, comparable within an allelic series)"
same,binding signal,HOXB9 [15],"8.25 upbm affinity estimate (log intensity, higher = more binding, comparable within an allelic series)"
same,binding signal,HOXC9 [4],"9.68 upbm affinity estimate (log intensity, higher = more binding, comparable within an allelic series)"
same,binding signal,HOXA4 [21],"9.89 upbm affinity estimate (log intensity, higher = more binding, comparable within an allelic series)"
same,binding signal,HOXB6 [17],"9.02 upbm affinity estimate (log intensity, higher = more binding, comparable within an allelic series)"
CCCATAAA,binding signal,HOXB9 [5],"9.63 upbm affinity estimate (log intensity, higher = more binding, comparable within an allelic series)"
same,binding signal,HOXC9 [6],"12.8 upbm affinity estimate (log intensity, higher = more binding, comparable within an allelic series)"
same,binding signal,HOXA7 [7],"10.4 upbm affinity estimate (log intensity, higher = more binding, comparable within an allelic series)"
same,binding signal,HOXC10 [8],"12.5 upbm affinity estimate (log intensity, higher = more binding, comparable within an allelic series)"
same,binding signal,HOXB9 [10],"12.2 upbm affinity estimate (log intensity, higher = more binding, comparable within an allelic series)"
same,binding signal,HOXC9 [2],"13 upbm affinity estimate (log intensity, higher = more binding, comparable within an allelic series)"
same,binding signal,HOXD13 [11],"11 upbm affinity estimate (log intensity, higher = more binding, comparable within an allelic series)"
same,binding signal,HOXC9 [3],"12.8 upbm affinity estimate (log intensity, higher = more binding, comparable within an allelic series)"
same,binding signal,HOXD13 [12],"12.3 upbm affinity estimate (log intensity, higher = more binding, comparable within an allelic series)"
same,binding signal,HOXC10 [13],"11.9 upbm affinity estimate (log intensity, higher = more binding, comparable within an allelic series)"
same,binding signal,HOXD13 [14],"12 upbm affinity estimate (log intensity, higher = more binding, comparable within an allelic series)"
same,binding signal,HOXB9 [15],"12 upbm affinity estimate (log intensity, higher = more binding, comparable within an allelic series)"
same,binding signal,HOXC9 [4],"11.2 upbm affinity estimate (log intensity, higher = more binding, comparable within an allelic series)"
same,binding signal,HOXA7 [16],"8.63 upbm affinity estimate (log intensity, higher = more binding, comparable within an allelic series)"
GCGCGAAC,binding signal,VENTX [1],"8.01 upbm affinity estimate (log intensity, higher = more binding, comparable within an allelic series)"
same,binding signal,VENTX [22],"8 upbm affinity estimate (log intensity, higher = more binding, comparable within an allelic series)"
same,binding signal,VENTX [23],"8.06 upbm affinity estimate (log intensity, higher = more binding, comparable within an allelic series)"
same,binding signal,VAX1 [24],"7.03 upbm affinity estimate (log intensity, higher = more binding, comparable within an allelic series)"
same,binding signal,VAX1 [25],"7.1 upbm affinity estimate (log intensity, higher = more binding, comparable within an allelic series)"
same,binding signal,VAX1 [26],"7.1 upbm affinity estimate (log intensity, higher = more binding, comparable within an allelic series)"
GCTATTAA,binding signal,HOXB9 [5],"10 upbm affinity estimate (log intensity, higher = more binding, comparable within an allelic series)"
same,binding signal,HOXC9 [6],"12.7 upbm affinity estimate (log intensity, higher = more binding, comparable within an allelic series)"
same,binding signal,HOXA7 [7],"11.4 upbm affinity estimate (log intensity, higher = more binding, comparable within an allelic series)"
same,binding signal,HOXB6 [9],"9.98 upbm affinity estimate (log intensity, higher = more binding, comparable within an allelic series)"
same,binding signal,HOXB9 [10],"12 upbm affinity estimate (log intensity, higher = more binding, comparable within an allelic series)"
same,binding signal,HOXC9 [2],"12.8 upbm affinity estimate (log intensity, higher = more binding, comparable within an allelic series)"
same,binding signal,HOXD13 [11],"10.7 upbm affinity estimate (log intensity, higher = more binding, comparable within an allelic series)"
same,binding signal,NKX2-6,"11.8 upbm affinity estimate (log intensity, higher = more binding, comparable within an allelic series)"
same,binding signal,HOXC9 [3],"12.7 upbm affinity estimate (log intensity, higher = more binding, comparable within an allelic series)"
same,binding signal,HOXD13 [12],"11.8 upbm affinity estimate (log intensity, higher = more binding, comparable within an allelic series)"
same,binding signal,HOXC10 [13],"11.8 upbm affinity estimate (log intensity, higher = more binding, comparable within an allelic series)"
same,binding signal,HOXD13 [14],"11.5 upbm affinity estimate (log intensity, higher = more binding, comparable within an allelic series)"
same,binding signal,HOXB9 [15],"11.8 upbm affinity estimate (log intensity, higher = more binding, comparable within an allelic series)"
same,binding signal,HOXC9 [4],"10.9 upbm affinity estimate (log intensity, higher = more binding, comparable within an allelic series)"
same,binding signal,HOXA7 [16],"8.84 upbm affinity estimate (log intensity, higher = more binding, comparable within an allelic series)"
same,binding signal,HOXB6 [17],"11.8 upbm affinity estimate (log intensity, higher = more binding, comparable within an allelic series)"
